Structures can show the parent of a compound that is named as a salt.
System: Saccharomyces cerevisiae BY4741 SeMeCo community
Assay: z-score of subpopulation abundance vs DMSO median, subpopulation auxotrophic for U; higher = larger share of this subpopulation than in DMSO controls
Settings: 10 µM; 24 h; SM minimal medium; subpopulation (auxotrophy): U
Experimental: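 Fluorescent four-plasmid SeMeCo (self-establishing metabolically cooperating S. cerevisiae BY4741 community; plasmids pH-mRuby2, pL-mWasabi, pU-eCFP, pM-TagRFP657) was grown 24 h in minimal SM medium with each Selleck FDA-approved drug at 10 µM in 384-well plates. Cells were fixed and imaged by high-content confocal microscopy. For each auxotrophic subpopulation (and the prototroph), a z-score gives the deviation from the DMSO vehicle-control population median.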

Compared with COc1ccc2c3c([nH]c2c1)C(C)=NCC3 [Harmaline], COc1ccc2[nH]cc(CCN)c2c1 [5-Methoxytryptamine] is higher in “z-score of subpopulation abundance” value: -8.11 for the first, 1.12 for the second.

First: CC(=O)O[C@H]1C[C@@H]2CC[C@@H]3[C@H](CC[C@@]4(C)[C@H]3C[C@H]([N+]3(C)CCCCC3)[C@@H]4OC(C)=O)[C@@]2(C)C[C@@H]1[N+]1(C)CCCCC1 [Pancuronium dibromide]
Second: CCN1CC2(OC(=O)c3ccccc3NC(C)=O)CCC(OC)C34C1C(CC23)C1(O)CC(OC)C2CC4C1(O)C2OC (centres undefined) [Lappaconitine]
The “z-score of subpopulation abundance” value of the first is higher: 0.25 for the first, -0.25 for the second.

First: CC[N+](C)(CC)CCOC(=O)C(O)(c1ccccc1)c1ccccc1 [Methylbenactyzine Bromide]
Second: C[N+]12CCC(CC1)C(OC(=O)C(O)(c1ccccc1)c1ccccc1)C2 (centres undefined) [Clidinium Bromide]
The “z-score of subpopulation abundance” value of the first is lower: -0.09 for the first, 0.71 for the second.

First: O=[N+]([O-])C(Br)(CO)CO [Bronopol]
Second: NCCc1c[nH]c2ccc(O)cc12 [Serotonin HCl]
The “z-score of subpopulation abundance” value of the first is higher: 1.02 for the first, 0.33 for the second.

Compared with CN1C(=O)COc2c(C(=O)NC3CN4CCC3CC4)cc(Cl)cc21 (centres undefined) [Azasetron HCl], O=c1[nH]c2ccccc2n1CCCN1CCC(n2c(=O)[nH]c3cc(Cl)ccc32)CC1 [Domperidone] is higher in “z-score of subpopulation abundance” value: 0.36 for the first, 0.4 for the second.

First: CC[C@@H](C(N)=O)N1CCCC1=O [Levetiracetam]
Second: COc1cc2c(cc1OC)C1CC(=O)C(CC(C)C)CN1CC2 (centres undefined) [Tetrabenazine (Xenazine)]
The “z-score of subpopulation abundance” value of the first is higher: 0 for the first, -1.18 for the second.

First: O=c1cccc2n1C[C@@H]1CNC[C@H]2C1 [Cytisine]
Second: COc1ccc2c(c1)[C@]13CCCC[C@@H]1[C@H](C2)N(C)CC3 [Dextromethorphan hydrobromide hydrate]
The “z-score of subpopulation abundance” value of the first is lower: -0.25 for the first, 0.26 for the second.

Going from Oc1cc(Cl)ccc1Oc1ccc(Cl)cc1Cl [Triclosan] to Cc1cc(C(C#N)c2ccc(Cl)cc2)c(Cl)cc1NC(=O)c1cc(I)cc(I)c1O (centres undefined) [Closantel], the “z-score of subpopulation abundance” value falls from -0.09 to -0.26.

First: C#C[C@]1(O)C=C[C@H]2[C@@H]3CCC4=CC(=O)CC[C@@H]4[C@H]3CC[C@@]21CC [Gestodene]
Second: COc1ccc(C(CN(C)C)C2(O)CCCCC2)cc1 (centres undefined) [Venlafaxine HCl]
The “z-score of subpopulation abundance” value of the first is lower: -0.99 for the first, -0.58 for the second.

Going from CCN(C)C(=O)Oc1cccc([C@H](C)N(C)C)c1 [Rivastigmine] to CN(C)C(=O)Oc1cccc([N+](C)(C)C)c1 [Neostigmine Bromide], the “z-score of subpopulation abundance” value falls from -0.07 to -0.26.

Going from CN1[C@@H]2C[C@@H](OC(=O)[C@H](CO)c3ccccc3)C[C@H]1[C@@H]1O[C@@H]12 [Scopolamine HBr trihydrate] to CC[C@H]1[C@@H]2C[C@H]3[C@@H]4N(C)c5ccccc5[C@]45C[C@@H]([C@@H]2[C@H]5O)N3[C@@H]1O [Ajmaline], the “z-score of subpopulation abundance” value rises from 0.18 to 0.29.

Going from Cc1cc(O)ccc1Cl [Chlorocresol] to Oc1cccc2cccnc12 [8-Hydroxyquinoline], the “z-score of subpopulation abundance” value rises from -0.59 to -0.25.

First: COc1ccc(C(CN(C)C)C2(O)CCCCC2)cc1 (centres undefined) [Venlafaxine]
Second: CN(C)[C@@H]1C(=O)C(C(N)=O)=C(O)[C@@]2(O)C(=O)C3=C(O)c4c(O)ccc(Cl)c4[C@@](C)(O)[C@H]3C[C@@H]12 [Chlortetracycline HCl]
The “z-score of subpopulation abundance” value of the first is higher: 0.93 for the first, 0.25 for the second.

First: Nc1ccncc1 [4-Aminopyridine]
Second: C[CH2][Hg][S]c1ccccc1C(=O)[O-].[Na+] [Thimerosal]
The “z-score of subpopulation abundance” value of the first is higher: -0.8 for the first, -3.69 for the second.

Compared with C[N+](C)(C)CCCCCCCCCC[N+](C)(C)C [Decamethonium Bromide], CCCCCCCCCCCCCCCC[n+]1ccccc1 [Cetylpyridinium Chloride] is higher in “z-score of subpopulation abundance” value: 0.01 for the first, 1.27 for the second.

Compared with O=C(O[C@H]1C[N+]2(CCCOc3ccccc3)CCC1CC2)C(O)(c1cccs1)c1cccs1 [Aclidinium Bromide], CCOC(=O)Nc1ccc(NCc2ccc(F)cc2)cc1N [Retigabine] is lower in “z-score of subpopulation abundance” value: 0.94 for the first, -0.91 for the second.

Compared with CNC1CC(N)C(O)C(OC2OC(CO)C(O)C3OC4(OC(C(N)CO)C(O)C(O)C4O)OC23)C1O (centres undefined) [Hygromycin B], Nc1nc(N)nc(NC2CC2)n1 [Cyromazine] is higher in “z-score of subpopulation abundance” value: 0.58 for the first, 0.89 for the second.
